PubChem BioAssay (NCATS)
Results filed as inconclusive are left out. Active and inactive are the calls of the source. Unless noted, calls follow the shape of the dose curve; as a rule, active = well fitted curve in the direction sought with a large enough effect; inconclusive = small, poorly fitted or top-dose-only effect, or another doubt; inactive = no such curve, though single readings can be large; an effect the other way counts as inactive or inconclusive.

Columns and labels:
[1] = qHTS assay for measurement of the activity of small molecule inhibitors on Zika virus induced Caspase-3 activity in human iPSC derived neural progenitor cells (hNPCs) (AID 1224857); also: % of control where 0% means no effect; nearly all actives have a fitted effect of over 65% in size
Method in brief: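 Values are percent inhibition of virus-induced caspase-3/7 signal, scaled between uninfected cells and ZIKV-infected cells. Infection used 2 FFU/cell for 6 h after 1 h compound exposure.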

[2] = qHTS assay for measurement of the activity of small molecule inhibitors on Zika virus induced Caspase-3 activity in human astrocytoma cells (AID 1224859);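 also: plate controls were ZIKV-infected untreated cells for no effect and uninfected cells for full effect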
Method in brief: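 Compound added 1 h pre-infection; ZIKV 2 FFU/cell on SNB-19 cells, 6 h, 37 C/5% CO2. Caspase-Glo 3/7 luminescence; values as % inhibition of ZIKV-induced caspase activity.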

[3] = qHTS assay to identify small molecule inhibitors of chordoma cells - UCH-1 (AID 1259355); also: nearly all actives have a fitted effect of over 55% in size; also: potency is read from the fitted curve at half-maximal effect
Method in brief: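 Luminescent ATP read-out (CellTiter-Glo, 30min at room temperature) measured viability of UCH-1 cells exposed for 48hr to test drugs at 15 concentrations, co-dosed with a five-agent combination of auranofin, camptothecin, doxorubicin, rubitecan and topotecan.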

[4] = P-glycoprotein substrates identified in KB-8-5-11 adenocarcinoma cell line, qHTS therapeutic library screen (AID 1346987); also: nearly all actives have a fitted effect of over 65% in size; also: potency is read from the fitted curve at half-maximal effect
Method in brief: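 P-gp-mediated resistance screen: KB-8-5-11 cells treated 72 h with compounds in dose-response. CellTiter-Glo viability.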

[5] = NS1 protein of Zika virus - qHTS assay to identify small molecule inhibitors in human HEK 293 cells (AID 1347053);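 also: plate controls were infected untreated cells for no effect and uninfected cells for full effect; nearly all actives have a fitted effect of over 55% in size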
Method in brief: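 Inhibition of NS1 expression was scored in HEK 293 cells given compound 1 h ahead of MR766 virus (MOI = 0.5). Following 24 h at 37 C, two anti-NS1 antibodies generated a TR-FRET signal, scaled between uninfected and infected controls.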

[6] = qHTS assay to identify small molecule inhibitors of chordoma cells - UCH-2 (AID 1259356); also: potency is read from the fitted curve at half-maximal effect; as to activity change, negative = inhibition: % is scaled to controls: 0 for no effect and ±100 for the full control effect
[7] = qHTS profiling of the MIPE4 collection as inhibitors of Plasmodium falciparum (DD2) proliferation (AID 743345; call rule not given here); conditions: P. falciparum Dd2 in erythrocytes, SYBR Green DNA, 72 h; at 28.5 µM (top of the series) unless noted
Method in brief: (§1)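 Erythrocytes infected with P. falciparum (0.3% parasitemia, 2.5% hematocrit) incubated with compounds 72 h at 37 C, 5% CO2. Lysis with saponin/Triton buffer containing SYBR Green I, overnight at room temperature in the dark; DNA fluorescence (485/535 nm) normalised to 0.29 uM artemisinin and DMSO.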

[8] = qHTS profiling of the MIPE4 collection as inhibitors of Plasmodium falciparum (DD2) proliferation (Rep 2) (AID 743346; call rule not given here); conditions: P. falciparum Dd2 in erythrocytes, SYBR Green DNA, 72 h; at 28.5 µM (top of the series) unless noted
Method in brief: as §1

[9] = qHTS profiling of the MIPE4 collection as inhibitors of Plasmodium falciparum (HB3) proliferation (AID 743347; call rule not given here;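 also: plate controls were DMSO vehicle wells for no effect and artemisinin wells for full effect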); conditions: P. falciparum HB3 in erythrocytes, SYBR Green DNA, 72 h; at 28.5 µM (top of the series) unless noted
Method in brief: as §1

[10] = Natriuretic polypeptide receptor (hNpr1) antagonism - Pilot counterscreen GloSensor control cell line (AID 1347045; calls by dose curve; also: % is scaled to controls: 0 for no effect and ±100 for the full control effect)
Method in brief: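 This counterscreen uses HEK293 cells expressing the GIP/pGS-40F cGMP biosensor. Compound-treated cells are challenged with 50 uM sodium nitroprusside, and the luciferase signal is compared before and after stimulation.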

[11] = target: Atrial natriuretic peptide receptor 2 (Homo sapiens) (UniProt P20594); experiment: Natriuretic polypeptide receptor (hNpr2) antagonism - Pilot subtype selectivity assay (AID 1347050; calls by dose curve; also: % is scaled to controls: 0 for no effect and ±100 for the full control effect)
Method in brief: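 cGMP-sensor HEK293/hNpr2 cells; 2% GloSensor reagent 2 h RT; compounds 30 min; baseline luminescence read; 1 nM hNppC agonist 20 min RT; final luminescence read by CCD camera. Antagonism = reduced post-agonist signal.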

[12] = target: Tyrosine-protein phosphatase non-receptor type substrate 1 (Homo sapiens) + Leukocyte surface antigen CD47 (Homo sapiens) (UniProt P78324+Q08722); experiment: CD47-SIRPalpha protein protein interaction - LANCE assay qHTS validation (AID 1347057; active = well fitted curve in the direction sought with a large enough effect in the signal ratio, with a control signal flat, not every such curve was filed as active; the % refers to the signal ratio; also: 0% is about no effect)
Method in brief: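 First, His-tagged CD47 and Eu-labelled anti-His antibody met the compound for 30 min; next, site-specifically biotinylated SIRPalpha was added for 30 min; finally streptavidin-APC was added before reading the TR-FRET ratio.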

Tyrosine-protein phosphatase non-receptor type substrate 1 (Homo sapiens) + Leukocyte surface antigen CD47 (Homo sapiens), sequence (P78324 whole entry, looked up): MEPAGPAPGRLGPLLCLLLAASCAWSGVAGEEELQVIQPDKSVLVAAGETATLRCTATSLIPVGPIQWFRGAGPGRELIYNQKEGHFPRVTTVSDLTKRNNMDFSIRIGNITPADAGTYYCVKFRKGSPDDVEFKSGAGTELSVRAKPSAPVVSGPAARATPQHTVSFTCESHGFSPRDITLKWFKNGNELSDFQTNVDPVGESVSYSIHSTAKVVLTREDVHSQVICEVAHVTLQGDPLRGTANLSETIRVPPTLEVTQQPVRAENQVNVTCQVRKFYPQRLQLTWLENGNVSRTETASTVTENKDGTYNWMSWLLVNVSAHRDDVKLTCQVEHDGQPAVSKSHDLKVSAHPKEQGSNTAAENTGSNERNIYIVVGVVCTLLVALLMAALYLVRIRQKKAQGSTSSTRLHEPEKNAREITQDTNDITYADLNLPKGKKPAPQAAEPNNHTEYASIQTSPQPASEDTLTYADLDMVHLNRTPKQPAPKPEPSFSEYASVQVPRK
Tyrosine-protein phosphatase non-receptor type substrate 1 (Homo sapiens) + Leukocyte surface antigen CD47 (Homo sapiens), sequence (Q08722 whole entry, looked up): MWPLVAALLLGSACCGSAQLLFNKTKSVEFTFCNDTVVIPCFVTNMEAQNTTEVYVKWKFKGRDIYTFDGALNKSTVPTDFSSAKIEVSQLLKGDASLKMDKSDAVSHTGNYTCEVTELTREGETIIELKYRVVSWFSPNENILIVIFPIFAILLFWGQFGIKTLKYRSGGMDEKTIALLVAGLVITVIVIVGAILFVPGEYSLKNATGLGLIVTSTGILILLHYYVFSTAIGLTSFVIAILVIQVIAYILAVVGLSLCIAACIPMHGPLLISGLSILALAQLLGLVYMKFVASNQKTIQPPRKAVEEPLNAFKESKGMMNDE
Atrial natriuretic peptide receptor 2 (Homo sapiens), sequence (P20594 whole entry, looked up): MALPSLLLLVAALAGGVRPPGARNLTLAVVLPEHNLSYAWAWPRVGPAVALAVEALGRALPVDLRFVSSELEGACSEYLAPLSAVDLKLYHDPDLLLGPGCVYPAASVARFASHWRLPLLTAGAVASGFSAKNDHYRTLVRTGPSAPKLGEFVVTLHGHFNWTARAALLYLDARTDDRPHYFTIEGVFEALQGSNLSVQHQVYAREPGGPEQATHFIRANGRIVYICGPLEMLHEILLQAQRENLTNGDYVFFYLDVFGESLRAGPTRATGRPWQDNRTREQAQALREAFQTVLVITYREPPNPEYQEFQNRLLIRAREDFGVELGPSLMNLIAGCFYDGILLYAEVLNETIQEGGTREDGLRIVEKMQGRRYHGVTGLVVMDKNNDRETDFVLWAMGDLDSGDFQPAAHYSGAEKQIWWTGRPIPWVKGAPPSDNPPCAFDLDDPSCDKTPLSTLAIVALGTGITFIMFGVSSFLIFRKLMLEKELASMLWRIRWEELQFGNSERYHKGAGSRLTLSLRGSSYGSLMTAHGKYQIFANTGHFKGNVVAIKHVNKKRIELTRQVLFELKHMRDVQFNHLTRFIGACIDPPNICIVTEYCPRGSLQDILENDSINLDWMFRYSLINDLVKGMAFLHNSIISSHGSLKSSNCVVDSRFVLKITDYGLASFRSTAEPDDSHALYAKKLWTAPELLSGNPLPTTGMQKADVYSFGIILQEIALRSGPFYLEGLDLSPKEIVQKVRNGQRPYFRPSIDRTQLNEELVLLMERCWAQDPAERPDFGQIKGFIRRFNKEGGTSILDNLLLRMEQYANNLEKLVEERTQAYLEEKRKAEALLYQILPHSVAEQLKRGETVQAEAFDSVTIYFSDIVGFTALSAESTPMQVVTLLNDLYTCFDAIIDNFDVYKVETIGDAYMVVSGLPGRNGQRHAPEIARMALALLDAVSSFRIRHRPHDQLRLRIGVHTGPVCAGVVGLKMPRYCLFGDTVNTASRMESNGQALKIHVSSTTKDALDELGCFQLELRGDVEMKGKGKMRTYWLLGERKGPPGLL

CCCCCCC[N+](CC)(CC)CCCCc1ccc(Cl)cc1
inactive: outcome [1] | outcome [2] | Potency [3] | Potency [4]

CC(=O)c1ccc2c(c1)N(CCCN1CCC(CCO)CC1)c1ccccc1S2
inactive: outcome [1] | outcome [2] | Potency [3] | Potency [4] | Potency [5]

CC1=C(C(=O)O)N2C(=O)[C@@H](NC(=O)[C@H](N)c3ccc(O)cc3)[C@H]2SC1
inactive: outcome [1] | outcome [2] | Potency [3] | Potency [6] | Potency [5]

CCCCCCCCCCCCCCCCOP(=O)([O-])OCC[N+](C)(C)C
inactive: outcome [1] | outcome [2] | Potency [3] | Potency [6] | Potency [5]

CN1CCN(CCCN2c3ccccc3Sc3ccc(S(=O)(=O)N(C)C)cc32)CC1
48.8% [at 9.64 µM]: parasite growth, % of control (lower = inhibition) [8]
inactive: outcome [1] | outcome [2] | Potency [3] | Potency [6] | Potency [5]
44% [at 9.64 µM]: parasite growth remaining, % of DMSO control (lower = more inhibition) [7]
68.8% [at 9.64 µM]: growth, % of control [9]

CC(=O)Oc1ccc(C(=C2CCCCC2)c2ccc(OC(C)=O)cc2)cc1
inactive: outcome [1] | outcome [2] | Potency [3] | Potency [6] | Potency [5]

CC[C@@H](CO)NCCN[C@@H](CC)CO
106%: parasite growth remaining, % of DMSO control (lower = more inhibition) [7] | growth, % of control [9]
inactive: outcome [1] | outcome [2] | Potency [3] | Potency [6] | Potency [5]
68.5%: parasite growth, % of control (lower = inhibition) [8]

N[C@@H](CCC(=O)N[C@@H](CS)C(=O)NCC(=O)O)C(=O)O
inactive: outcome [1] | outcome [2] | Potency [3] | Potency [6] | Potency [5]

CO/N=C1\CN(c2nc3c(cc2F)c(=O)c(C(=O)O)cn3C2CC2)CC1CN (stereo not drawn)
inactive: outcome [1] | outcome [2] | Potency [3] | Potency [6] | Potency [5]

CCCCC1=NC2(CCCC2)C(=O)N1Cc1ccc(-c2ccccc2-c2nn[nH]n2)cc1
inactive: outcome [1] | outcome [2] | Potency [3] | Potency [6] | Potency [5]

CCOC(=O)/C=C(C)/C=C/C=C(C)/C=C/c1c(C)cc(OC)c(C)c1C
inactive: outcome [1] | outcome [2] | Potency [3] | Potency [6] | Potency [5]

O=C(CCCN1CCC(O)(c2ccc(Br)cc2)CC1)c1ccc(F)cc1
inactive: outcome [1] | outcome [2] | Potency [3] | Potency [6] | Potency [5]

CCC(C(=O)OCCN(CC)CC)c1ccccc1 (stereo not drawn)
inactive: outcome [1] | outcome [2] | Potency [3] | Potency [4] | Potency [5]

CCCCCCCCCCCCCCNCCO
inactive: outcome [1] | outcome [2] | Potency [3] | Potency [6] | Potency [5]

Cc1ccnc(NS(=O)(=O)c2ccc(N)cc2)n1
inactive: outcome [1] | outcome [2] | Potency [3] | Potency [6] | Potency [5]

COc1cc(N)c(Cl)cc1C(=O)NC1CCN(CCCOc2ccc(F)cc2)CC1OC (stereo not drawn)
inactive: outcome [1] | outcome [2] | Potency [3] | Potency [6] | Potency [5]

CC/C(=C(/CC)c1ccc(O)cc1)c1ccc(O)cc1
inactive: outcome [1] | outcome [2] | Potency [3] | Potency [6] | Potency [5]

O=S1(=O)c2cccc3cccc(c23)N1CCCN1CCN(c2ccc(F)cc2)CC1
inactive: outcome [1] | outcome [2] | Potency [3] | Potency [6] | Potency [5]

CC(Cc1cccc(C(F)(F)F)c1)NCCOC(=O)c1ccccc1 (stereo not drawn)
inactive: outcome [1] | outcome [2] | Potency [3] | Potency [6] | Potency [5]

NCCCC[C@H](N[C@@H](CCc1ccccc1)C(=O)O)C(=O)N1CCC[C@H]1C(=O)O
inactive: outcome [1] | outcome [2] | Potency [3] | Potency [6] | Potency [5]

Cc1cccn2c(=O)c(-c3nnn[nH]3)cnc12
inactive: outcome [1] | outcome [2] | Potency [3] | Potency [6] | Potency [5]

COc1ccc(CCN2CCC(Nc3nc4ccccc4n3Cc3ccc(F)cc3)CC2)cc1
inactive: outcome [1] | outcome [2]
active: Potency [3] 31.6 µM | Potency [4] 20.6 µM

CCn1cc(C(=O)O)c(=O)c2cnc(N3CCCC3)nc21
inactive: activity change, negative = inhibition [1] -4.24% [at 9.06 µM] | activity change, negative = inhibition [2] 4.3% [at 9.06 µM] | Potency [6] | Potency [4] | activity change, negative = inhibition [5] -25.1% [at 9.2 µM]

CNCCC(Oc1ccccc1C)c1ccccc1 (stereo not drawn)
inactive: outcome [1] | outcome [2] | Potency [3] | outcome [10] | outcome [11] | Potency [5] | outcome [12]

CCN(CC)C(=O)/C(C#N)=C/c1cc(O)c(O)c([N+](=O)[O-])c1
inactive: outcome [1] | outcome [2] | Potency [6] | Potency [4] | Potency [5]

O=C1OCCN1/N=C/c1ccc([N+](=O)[O-])o1
inactive: outcome [1] | outcome [2] | Potency [6] | Potency [4] | Potency [5]

CC(=O)[C@H]1CC[C@H]2[C@@H]3C[C@H](C)C4=CC(=O)CC[C@]4(C)[C@H]3[C@@H](O)C[C@]12C
inactive: outcome [1] | outcome [2] | Potency [6] | Potency [5]
active: Potency [4] 6.99 µM

CCCCC(CC)CN=C(N)NC(N)=NCCCCCCN=C(N)NC(N)=NCC(CC)CCCC (stereo not drawn)
inactive: outcome [1] | outcome [2]
active: Potency [6] 25.9 µM

CCOC(=O)c1cccc(N)c1
inactive: outcome [1] | outcome [2] | Potency [3] | Potency [4] | Potency [5]

COc1cccc2c1C(=O)c1c(O)c3c(c(O)c1C2=O)C[C@@](O)(C(C)=O)C[C@@H]3O[C@H]1C[C@H](N)[C@H](O)[C@H](C)O1
active: Potency [3] 1.78 µM
inactive: outcome [1] | outcome [2] | Potency [5]

O=c1c(-c2ccccc2)c1-c1ccccc1
inactive: outcome [1] | outcome [2] | Potency [6]

Cc1c(N(C)CS(=O)(=O)O)c(=O)n(-c2ccccc2)n1C
inactive: outcome [1] | outcome [2] | Potency [6] | Potency [4] | Potency [5]

O=c1ccc2ccccc2o1
inactive: outcome [1] | outcome [2] | Potency [6] | Potency [4] | Potency [5]

COc1cccc(CCc2ccccc2OCC(CN(C)C)OC(=O)CCC(=O)O)c1 (stereo not drawn)
5.27%: growth, % of control [9]
21.2%: parasite growth, % of control (lower = inhibition) [8]
inactive: outcome [1] | outcome [2] | Potency [3] | Potency [5]
11.9%: parasite growth remaining, % of DMSO control (lower = more inhibition) [7]
